# Bioassay records (PubChem BioAssay)
# A selection: hits, their analogues and other compounds. The true share with any hit is near 3.8%.
# A549 tox: kills or reduces viability of A549 cells in Nrf2 counter-screen. actives 0.16% (n = 390,000). A549 ARE-Fluc cells, CellTiter-Fluor viability, 18-24 h. Potency, µM (highest dose often 46 µM), for the others: at the top dose activity change, negative = cytotoxicity, most hits filed as inhibitors. AID 504648; further: on the % scale 0 is the no-effect control and ±100 the full control effect
#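 A549 ARE_Fluc cells in 5% FBS OPTI-MEM were exposed to compounds in concentration-response for 18-24 h at 37 deg C. Viability was read by CellTiter-Fluor fluorescence (Ex 405/Em 525) after 30 min, before the luciferase read.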
# ATXN2 expr inh: inhibitors of ATXN2 expression. HEK-293 ATXN2-luciferase reporter, luminescence, 24 h. Potency, µM (highest dose often 57 µM), for the others: at the highest dose activity change, negative = inhibition, usual class: inhibitors. actives 0.72% (n = 360,000). AID 1745845; further: on the % scale 0 is the no-effect control and ±100 the full control effect; nearly all actives have a fitted effect of over 55% in size
#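 qHTS (up to 57 uM final) was run with 24 h compound exposure of reporter cells at 37 °C. Each well was multiplexed: SteadyGlo luminescence measured ATXN2-luciferase expression after a fluorogenic Gly-Phe-AFC viability readout (25 uM final).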
# TGFb inhibitor: blocks TGF-b signaling; Potency, µM (doses to about 46.1 µM), for the others: at the top dose activity, negative = inhibition, most hits filed as inhibitors; HepG2 CAGA-GFP TGF-b/SMAD3 reporter, GFP fluorescence, 18 h; TGF-beta stimulated, 500 pg/mL final; actives 1.2% (n = 410,000); further: on the % scale 0 is the no-effect control and ±100 the full control effect; nearly all actives have a fitted effect of over 65% in size
#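 Read-out: total well GFP (ex488/em500-530) summed from mean per-cell fluorescence. Cells: HEPG2 CAGA-GFP, 1% FBS DMEM, 18 h at 37 degrees C with 500 pg/mL final TGF-beta. Unstimulated wells served as the full-inhibition control; stimulated DMSO wells = 0%.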
# S2 tox: cell viability loss in ATXN counter-screen; S2 cells (HEK-293 line with an ATXN2-luciferase reporter) viability, CellTiter-Fluor protease fluorescence, 24 h; Potency, µM (top dose mostly 56.7 µM), hits mostly cytotoxic; actives 0.49% (n = 400,000); AID 651635; further: nearly all actives have a fitted effect of over 40% in size
# HepG2 viability: counter-screen for TGF-b inhibitors: cytotoxicity in HepG2 cells; HepG2 CAGA-GFP viability, ATP luminescence, 18 h; Potency, µM (titrated, usually from 46.1 µM), without a hit: at the top dose activity change, negative = cytotoxicity, actives largely listed as cytotoxic; actives 0.76% (n = 410,000)
#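 HepG2 CAGA-GFP cells (1000/well, DMEM with 1% FBS) received compound, then TGF-beta at 500 pg/mL final, and were incubated 18 hours at 37 degrees C. Viability was read by CellTiter-Glo luminescence. Media-only wells were set as complete cell-killing and DMSO as no toxicity.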
# Nrf2 block: blocks Nrf2 signaling | actives 2.1% (n = 360,000) | Potency, µM (titrated, usually from 46 µM), for the others: top-dose activity change, negative = inhibition, actives largely listed as inhibitors | A549 ARE-Fluc reporter, luciferase luminescence, 18-24 h; further: on the % scale 0 is the no-effect control and ±100 the full control effect; nearly all actives have a fitted effect of over 60% in size
#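 Cells were seeded and rested 2 h, then exposed to compounds for 18-24 h. CellTiter-Fluor was read first as a viability measure. BugLite was added 15 min before the final luminescent read of ARE-luciferase activity in A549 cells.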
# * hit, by the source's call; i = inactive; ? = inconclusive; . = not tested or not shown; ! = repeats disagree. The call rests on the fitted dose curve; in most records, active means well fitted curve in the direction sought with a large enough effect; inconclusive means small, poorly fitted or top-dose-only effect, or another doubt; inactive means no such curve, though single readings can be large; an effect the other way counts as inactive or inconclusive. Potency means the concentration at half of the fitted maximal effect.
SMILES,A549 tox,ATXN2 expr inh,TGFb inhibitor,S2 tox,HepG2 viability,Nrf2 block
COc1cccc(Nc2nc3ccccc3nc2NS(=O)(=O)c2ccc(NC(C)=O)cc2)c1,-13.6%,-0.8%,?,i,-69.9%,-11.8%
CN(C)c1ccc(-c2nc3ccccn3c2Nc2ccc3c(c2)OCCO3)cc1,-8.1%,.,.,.,-8.0%,?
Nc1nc(-c2ccco2)nn1C(=O)c1ccccc1Cl,-1.2%,-19.6%,-23.4%,i,-16.2%,1.84µM*
O=C(O)CC1(CC(=O)Nc2ccc3c(c2)OCCCO3)CCCCC1,1.2%,-3.8%,1.5%,i,5.3%,1.6%
CCOC(=O)C1CCCN(C(=O)c2ccc3c(c2)N(Cc2ccccc2)C(=O)c2ccccc2S3(=O)=O)C1 (stereo not given),-4.7%,.,.,.,-26.9%,18.4%
COc1cc(OC)nc(Nc2nc(C(N)Cc3ccc(C(F)(F)F)cc3)cs2)n1 (stereo not given),.,?,?,?,10µM*,.
CC(C)N(C(=O)[C@H]1C[C@H](CC(=O)NCC23CC4CC(CC(C4)C2)C3)C(=O)N2CCc3c([nH]c4cc(CCC(=O)N(C)C)ccc34)[C@]12C)C(C)C,?,?,?,25.1µM*,-72.5%,20.6µM*
CCc1ccc(OC(C)C(=O)N2CCC(c3nc4ccccc4s3)CC2)cc1 (stereo not given),-22.3%,0.0%,?,?,-26.9%,18.4µM*
CC(=NNC(=O)c1ccncc1)c1ccc(O)cc1O,-15.3%,14.1µM*,-1.1%,i,9.7%,?
Cc1ccc2sc(N(CCCN(C)C)C(=O)c3ccc(Br)s3)nc2c1C,0.0%,20µM*,?,.,12.6µM*,7.9%
Cc1cc(O)cc(O)c1C=NCc1ccco1,-12.2%,?,20µM*,17.8µM*,-69.3%,-2.0%
Cc1cccc(N(Cc2ccccc2)C(=O)c2cccc(S(=O)(=O)N3CC(C)OC(C)C3)c2)c1 (stereo not given),-14.8%,-24.4%,?,i,18.6%,?
Brc1ccc(-c2ncc3ccccn23)cc1,3.9%,.,-4.7%,i,-0.8%,21.9%
Cc1cc(C)cc(C(=O)NCC(=O)N2CCN(c3cccc(Cl)c3)CC2)c1,-19.9%,?,?,i,-5.7%,20.6µM*
NC(=O)N/N=C/c1cn(-c2ccccc2)nc1-c1cccs1,0.2%,36.9%,-0.5%,i,-25.3%,?
CCCCN1C(=O)C(O)(CC(=O)c2ccc(C)cc2C)c2cc(Br)ccc21 (stereo not given),?,?,?,.,-105.3%,25.9µM*
CCS(=O)(=O)N1CCc2cc(C(=O)NCCc3ccc(OC)c(OC)c3)ccc21,?,-0.7%,-0.9%,i,-1.9%,18.4µM*
CCC(Sc1nncn2c1cc1oc(C)cc12)C(=O)Nc1ccc(F)cc1 (stereo not given),-1.9%,.,.,.,-22.4%,?
CC(=O)c1cccc(NC(=O)CSc2ccc(-c3sc(C)nc3C)nn2)c1,2.0%,-8.7%,-11.6%,?,0.0%,-15.3%
CC(C)c1ccc(NC2CCCN(C(=O)c3n[nH]c4c3CCC4)C2)cc1 (stereo not given),-8.6%,-7.8%,-1.8%,i,-3.7%,10.3µM*
CCc1cccc(NC(=S)N2CCC(c3ccccc3)C2)c1 (stereo not given),-15.5%,-7.4%,-27.0%,i,15.8µM*,?
CCOC(=O)/C(C#N)=N/Nc1c(C)n(C)n(-c2ccccc2)c1=O,-29.2%,8.5%,0.0%,i,-2.8%,?
Cc1ccc(CN(Cc2ccco2)c2cnc(S(C)(=O)=O)nc2C(=O)Nc2ccccc2Br)o1,10.2%,6.9%,-6.1%,i,-9.5%,-6.5%
